In PubChem BioAssay (EPA / NIEHS) one finds outcome and AC50 data, which are given here for 24 molecules.

Values joined by “and” are separate entries in the source; they are usually repeats but may differ in a detail not shown here. Equal values may be shown once. Active and inactive are the calls of the source. Rule for the calls: active = hit-call score of the fitted dose curve at least 0.9, where 1 is the maximum; inactive = score below 0.9.

Read-out in this assay: Matrix Metallopeptidase 1 (MMP1), MMP1 (gene 4312)
As to the kind of experiment: BSK_MyoF_MMP1: BioMAP Diversity Plus: MyoF Assay for Matrix Metallopeptidase 1 (MMP1) Biomarker Activity (AID 2284268). The following applies: primary human lung fibroblasts. An outline of the steps: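 Cells: human lung fibroblasts. Exposure: 24 h chemical dosing. Detection: ELISA for MMP1. Analysis: upward fitting against DMSO negative control.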
On to `O=C1CCCCCCCCCCC1`, for which the outcome was inactive.

`CC(C)c1cccc(C(C)C)c1N`: the result was inactive.

Regarding `CC1=CC=C(C(C)C)CC1`, the result was inactive.

With `O=C(Cl)c1c(Cl)c(Cl)c(C(=O)Cl)c(Cl)c1Cl`, the result was inactive.

Consider `Cc1c(O)cccc1O`, for which the outcome was inactive.

With `c1ccc2c(c1)[nH]c1ccccc12`, the result was inactive.

In general, AC50 refers to the concentration at which the activity in the assay is half-maximal. As for `Clc1cc(Cl)c(Cl)c(Cl)c1Cl`, the AC50 is 23.2 µM (active).

`CC=C(C)C(C)=O`: the outcome was inactive.

Take `CC/C=C\C/C=C\C/C=C\CCCCCCCC(=O)OC`: the AC50 is 36.5 µM (active).

As for `C=CC(=O)OCCCCCCCC(C)C`, the result was inactive.

For the molecule `Nc1cccc(N)n1`, the result was inactive.

As for `C=CCCCCCCCCC=O`, the result was inactive.

`CCc1cccc(C)c1N(C(=O)CS(=O)(=O)O)C(C)COC` (centres undefined): the result was inactive.

As to `C=CC(=O)NCOCCCC`, the result was inactive.

As for `CCOC(=O)/C=C\C(=O)OCC`, the result was inactive.

Consider `CCNc1nc(NC(C)(C)C)nc(OC)n1`, for which the result was inactive.

Turning to `Oc1c(Cl)cc(Cl)c(Cl)c1Cl`, the result was inactive.

Consider `CCCCCCC=O`, for which the result was inactive.

As to `O=C(Oc1ccccc1)c1ccccc1C(=O)Oc1ccccc1`, the result was inactive.

For `C=CC(=O)OCC(C)OCC(C)OCC(C)OC(=O)C=C` (centres undefined), the half-maximal activity concentration (AC50) was 35.1 µM (active).

As to `COc1ccc(C(=O)/C(Br)=C\C(=O)O)cc1`, the concentration at half-maximal activity (AC50) is 16.1 µM (active) and 20 µM (active).

With `CC(C)CCCCCOC(=O)CS`, the result was inactive.

Take `CCOC(=O)C1=NOC(c2ccccc2)(c2ccccc2)C1`: the outcome was inactive.

As for `CCCCCCCCCCCC(C)=O`, the outcome was inactive.
